# Measurements taken from the supplement of paper PMC8728848.
# Only a selection was taken, and the strongest signals are over-represented in it overall.
# B1: LecB PA7 (Pseudomonas aeruginosa) (protein)
# chain: MATQGVFTLPANTRFGVTAFANSSATQTVKVLVNNETAATFTGQSTNNAVIGSQVLNSGGGGKVQIQVSVNGRSSDLVSAQVILANELNVALVGSEDSTDNDYNDAVVVINWPLG
# Assays:
# Experiment in all cases: glycan array binding signal (z-score within array); higher = stronger binding
# Conditions in all cases: glycan notation: IUPAC condensed, linker removed
# Fuc(a1-2)Gal(b1-4)Glc6S = biological target: Fuc(a1-2)Gal(b1-4)Glc6S
# In short: (§1)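 Glycan array data came from 3228 arrays in the Consortium for Functional Glycomics database, and only arrays with an available protein sequence were kept. Glycan names were put into IUPAC-condensed notation, and columns mapping to the same glycan were averaged. The binding signal is a within-array Z-score, averaged across arrays of one protein sequence run at different concentrations or buffers and across linkers. A negative Z-score can be read as non-binding.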
# [1] = biological target: Fuc(a1-2)Gal(b1-4)GlcNAc(b1-3)Gal(b1-4)GlcNAc
# In short: as §1
# [2] = biological target: Fuc(a1-2)Gal(b1-4)GlcNAc(b1-3)Gal(b1-4)GlcNAc(b1-2)Man(a1-3)[Fuc(a1-2)Gal(b1-4)GlcNAc(b1-3)Gal(b1-4)GlcNAc(b1-2)Man(a1-6)]Man(b1-4)GlcNAc(b1-4)GlcNAc
# In short: as §1
# [3] = biological target: Fuc(a1-2)Gal(b1-4)GlcNAc(b1-3)Gal(b1-4)GlcNAc(b1-3)Gal(b1-4)GlcNAc
# In short: as §1
# [4] = biological target: Fuc(a1-2)Gal(b1-4)GlcNAc(b1-3)GalNAc
# In short: as §1
# [5] = biological target: Fuc(a1-2)Gal(b1-4)GlcNAc(b1-6)GalNAc
# In short: as §1
# [6] = biological target: Fuc(a1-2)Gal(b1-4)[Fuc(a1-3)]GlcNAc(b1-2)Man(a1-3)[Fuc(a1-2)Gal(b1-4)[Fuc(a1-3)]GlcNAc(b1-2)Man(a1-6)]Man(b1-4)GlcNAc(b1-4)[Fuc(a1-6)]GlcNAc
# In short: as §1
# [7] = biological target: Fuc(a1-2)Gal(b1-4)[Fuc(a1-3)]GlcNAc(b1-2)[Fuc(a1-2)Gal(b1-4)[Fuc(a1-3)]GlcNAc(b1-4)]Man(a1-3)[Fuc(a1-2)Gal(b1-4)[Fuc(a1-3)]GlcNAc(b1-2)Man(a1-6)]Man(b1-4)GlcNAc(b1-4)GlcNAc
# In short: as §1
# [8] = biological target: Fuc(a1-2)Gal(b1-4)[Fuc(a1-3)]GlcNAc(b1-3)Gal(b1-4)[Fuc(a1-3)]GlcNAc
# In short: as §1
# [9] = biological target: Fuc(a1-2)Gal(b1-4)[Fuc(a1-3)]GlcNAc(b1-3)Gal(b1-4)[Fuc(a1-3)]GlcNAc(b1-3)Gal(b1-4)[Fuc(a1-3)]GlcNAc
# In short: as §1
# [10] = biological target: Fuc(a1-2)[Gal(a1-3)]Gal(b1-3)GalNAc(b1-3)Gal(a1-4)Gal(b1-4)Glc
# In short: as §1
# [11] = biological target: Fuc(a1-2)[Gal(a1-3)]Gal(b1-3)GlcNAc(b1-2)Man(a1-3)[Fuc(a1-2)[Gal(a1-3)]Gal(b1-3)GlcNAc(b1-2)Man(a1-6)]Man(b1-4)GlcNAc(b1-4)[Fuc(a1-6)]GlcNAc
# In short: as §1
# [12] = biological target: Fuc(a1-2)[Gal(a1-3)]Gal(b1-4)[Fuc(a1-3)]GlcNAc(b1-3)GalNAc
# In short: as §1
# [13] = biological target: Fuc(a1-2)[GalNAc(a1-3)]Gal(b1-4)GlcNAc(b1-3)Gal(b1-4)GlcNAc(b1-3)Gal(b1-4)GlcNAc
# In short: as §1
# [14] = biological target: Fuc(a1-2)[GalNAc(a1-4)]Gal(b1-4)GlcNAc
# In short: as §1
# [15] = biological target: Fuc(a1-3)[Gal(b1-4)]GlcNAc(b1-3)Gal(b1-4)[Fuc(a1-3)]GlcNAc(b1-3)Gal(b1-4)[Fuc(a1-3)]GlcNAc
# In short: as §1
# Gal(b1-3)GalNAc = biological target: Gal(b1-3)GalNAc
# In short: as §1
# [16] = biological target: Gal(b1-3)GlcNAc(a1-3)Gal(b1-4)GlcNAc
# In short: as §1
# [17] = biological target: Gal(b1-3)GlcNAc(b1-3)Gal(b1-4)[Fuc(a1-3)]GlcNAc
# In short: as §1
# [18] = biological target: Gal(b1-3)GlcNAc(b1-3)GalNAc
# In short: as §1
# [19] = biological target: Gal(b1-3)GlcNAc(b1-6)[Gal(b1-3)]GalNAc
# In short: as §1
# [20] = biological target: Gal(b1-3)[Fuc(a1-4)]GlcNAc(b1-3)Gal(b1-3)[Fuc(a1-4)]GlcNAc
# In short: as §1
# [21] = biological target: Gal(b1-3)[Fuc(a1-4)]GlcNAc(b1-3)Gal(b1-4)[Fuc(a1-3)]GlcNAc
# In short: as §1
# [22] = biological target: Gal(b1-3)[Neu5Ac(a2-6)]GalNAc
# In short: as §1
# [23] = biological target: Gal(b1-4)GalNAc(b1-3)[Fuc(a1-2)]Gal(b1-4)GlcNAc
# In short: as §1
# Gal(b1-4)Glc = biological target: Gal(b1-4)Glc
# In short: as §1
# Gal(b1-4)GlcNAc(b1-2)Man = biological target: Gal(b1-4)GlcNAc(b1-2)Man
# In short: as §1
# [24] = biological target: Gal(b1-4)GlcNAc(b1-3)Gal(b1-4)GlcNAc(b1-3)[Gal(b1-4)GlcNAc(b1-3)Gal(b1-4)GlcNAc(b1-6)]GalNAc
# In short: as §1
# [25] = biological target: Gal(b1-4)GlcNAc(b1-3)Gal(b1-4)[Fuc(a1-3)]GlcNAc(b1-3)Gal(b1-4)[Fuc(a1-3)]GlcNAc
# In short: as §1
# Gal4S(b1-4)GlcNAc = biological target: Gal4S(b1-4)GlcNAc
# In short: as §1
# Gal6S(b1-4)GlcNAc = biological target: Gal6S(b1-4)GlcNAc
# In short: as §1
# GalNAc(b1-3)Gal = biological target: GalNAc(b1-3)Gal
# In short: as §1
# GalNAc3S(b1-4)GlcNAc3S = biological target: GalNAc3S(b1-4)GlcNAc3S
# In short: as §1
# [26] = biological target: GlcNAc(a1-4)Gal(b1-4)GlcNAc(b1-3)Gal(b1-4)Glc
# In short: as §1
# [27] = biological target: GlcNAc(b1-3)Gal(b1-4)GlcNAc(b1-3)Gal(b1-4)GlcNAc
# In short: as §1
# [28] = biological target: GlcNAc(b1-3)Gal(b1-4)GlcNAc(b1-3)Gal(b1-4)GlcNAc(b1-3)Gal(b1-4)GlcNAc(b1-2)Man(a1-3)[GlcNAc(b1-3)Gal(b1-4)GlcNAc(b1-3)Gal(b1-4)GlcNAc(b1-3)Gal(b1-4)GlcNAc(b1-2)Man(a1-6)]Man(b1-4)GlcNAc(b1-4)GlcNAc
# In short: as §1
# [29] = biological target: GlcNAc(b1-3)Gal(b1-4)GlcNAc(b1-3)Gal(b1-4)GlcNAc(b1-3)Gal(b1-4)GlcNAc(b1-3)Gal(b1-4)GlcNAc(b1-2)Man(a1-3)[GlcNAc(b1-3)Gal(b1-4)GlcNAc(b1-3)Gal(b1-4)GlcNAc(b1-3)Gal(b1-4)GlcNAc(b1-3)Gal(b1-4)GlcNAc(b1-2)Man(a1-6)]Man(b1-4)GlcNAc(b1-4)[Fuc(a1-6)]GlcNAc
# In short: as §1
# [30] = biological target: GlcNAc(b1-3)[GlcNAc(b1-6)]Gal(b1-4)GlcNAc
# In short: as §1
# GlcNAc(b1-4)GlcNAc = biological target: GlcNAc(b1-4)GlcNAc
# In short: as §1
# [31] = biological target: GlcNAc(b1-4)GlcNAc(b1-4)GlcNAc
# In short: as §1
# GlcNAc(b1-6)GalNAc = biological target: GlcNAc(b1-6)GalNAc
# In short: as §1
# Kdn(a2-3)Gal(b1-3)GlcNAc = biological target: Kdn(a2-3)Gal(b1-3)GlcNAc
# In short: as §1
# [32] = biological target: Man(a1-2)Man(a1-3)[Man(a1-2)Man(a1-6)]Man(a1-6)[Man(a1-2)Man(a1-2)Man(a1-3)]Man
# In short: as §1
# [33] = biological target: Man(a1-3)[Man(a1-6)]Man(a1-6)[Man(a1-2)Man(a1-3)]Man(b1-4)GlcNAc(b1-4)GlcNAc
# In short: as §1
# [34] = biological target: Neu5Ac(a2-3)Gal(b1-3)[Fuc(a1-4)]GlcNAc
# In short: as §1
# [35] = biological target: Neu5Ac(a2-3)Gal(b1-4)GlcNAc(b1-3)Gal(b1-3)GlcNAc
# In short: as §1
# [36] = biological target: Neu5Ac(a2-3)Gal(b1-4)GlcNAc(b1-3)GalNAc
# In short: as §1
# [37] = biological target: Neu5Ac(a2-3)Gal(b1-4)GlcNAc(b1-6)[Gal(b1-3)]GalNAc
# In short: as §1
# [38] = biological target: Neu5Ac9Ac(a2-6)Gal(b1-4)GlcNAc
# In short: as §1
# [39] = biological target: Neu5Gc(a2-3)Gal(b1-3)[Fuc(a1-4)]GlcNAc
# In short: as §1
# Neu5Gc(a2-6)GalNAc = biological target: Neu5Gc(a2-6)GalNAc
# In short: as §1
# [40] = biological target: Neu5Gc(a2-8)Neu5Gc(a2-6)Gal(b1-4)GlcNAc
# In short: as §1
binder,measurement,setting,value
B1,glycan array binding signal (z-score),Fuc(a1-2)Gal(b1-4)Glc6S,1.89
same,glycan array binding signal (z-score),[1],3.5
same,glycan array binding signal (z-score),[2],10.1
same,glycan array binding signal (z-score),[3],3.71
same,glycan array binding signal (z-score),[4],0.923
same,glycan array binding signal (z-score),[5],0.819
same,glycan array binding signal (z-score),[6],5.18
same,glycan array binding signal (z-score),[7],-0.08
same,glycan array binding signal (z-score),[8],4.93
same,glycan array binding signal (z-score),[9],4.08
same,glycan array binding signal (z-score),[10],-0.43
same,glycan array binding signal (z-score),[11],0.145
same,glycan array binding signal (z-score),[12],0.197
same,glycan array binding signal (z-score),[13],-0.381
same,glycan array binding signal (z-score),[14],1.57
same,glycan array binding signal (z-score),[15],3.54
same,glycan array binding signal (z-score),Gal(b1-3)GalNAc,-0.403
same,glycan array binding signal (z-score),[16],-0.51
same,glycan array binding signal (z-score),[17],1.8
same,glycan array binding signal (z-score),[18],-0.499
same,glycan array binding signal (z-score),[19],-0.412
same,glycan array binding signal (z-score),[20],3.31
same,glycan array binding signal (z-score),[21],3.44
same,glycan array binding signal (z-score),[22],-0.511
same,glycan array binding signal (z-score),[23],-0.478
same,glycan array binding signal (z-score),Gal(b1-4)Glc,-0.502
same,glycan array binding signal (z-score),Gal(b1-4)GlcNAc(b1-2)Man,-0.495
same,glycan array binding signal (z-score),[24],-0.495
same,glycan array binding signal (z-score),[25],2.05
same,glycan array binding signal (z-score),Gal4S(b1-4)GlcNAc,-0.478
same,glycan array binding signal (z-score),Gal6S(b1-4)GlcNAc,-0.501
same,glycan array binding signal (z-score),GalNAc(b1-3)Gal,-0.493
same,glycan array binding signal (z-score),GalNAc3S(b1-4)GlcNAc3S,-0.517
same,glycan array binding signal (z-score),[26],-0.505
same,glycan array binding signal (z-score),[27],-0.503
same,glycan array binding signal (z-score),[28],-0.467
same,glycan array binding signal (z-score),[29],0.402
same,glycan array binding signal (z-score),[30],-0.516
same,glycan array binding signal (z-score),GlcNAc(b1-4)GlcNAc,-0.486
same,glycan array binding signal (z-score),[31],-0.497
same,glycan array binding signal (z-score),GlcNAc(b1-6)GalNAc,-0.504
same,glycan array binding signal (z-score),Kdn(a2-3)Gal(b1-3)GlcNAc,-0.511
same,glycan array binding signal (z-score),[32],3.2
same,glycan array binding signal (z-score),[33],2.3
same,glycan array binding signal (z-score),[34],3.31
same,glycan array binding signal (z-score),[35],-0.505
same,glycan array binding signal (z-score),[36],-0.466
same,glycan array binding signal (z-score),[37],-0.087
same,glycan array binding signal (z-score),[38],-0.502
same,glycan array binding signal (z-score),[39],2.03
same,glycan array binding signal (z-score),Neu5Gc(a2-6)GalNAc,-0.508
same,glycan array binding signal (z-score),[40],-0.507
